Bioassay records as filed in PubChem.
Only some compounds are listed: those with a hit (about 1.2% of all), similar ones and a draw of the others.
PrP 5UTR inh: inhibition of PrP 5' UTR reporter expression. cell-based PrP 5' UTR mRNA reporter, plate reader. inhibition, % (concentration not given with the values). actives 0.35% (n = 340,000). AID 488862; in the data active = inhibition above about 52%
RN4220 kill: kills Staphylococcus aureus RN4220; S. aureus RN4220 growth, OD600, 16 h; inhibition, % (no concentration beside the values); actives 0.33% (n = 330,000); AID 1259311; in the data active = inhibition above about 85%
PfHsp40 rescue: compounds rescuing yeast from Plasmodium falciparum HSP40 toxicity; S. cerevisiae expressing PfHsp40, growth rescue, ATP luminescence; growth rescue, % at 12.5 µM; actives 0.68% (n = 340,000); AID 504582; in the data active = growth rescue above about 28%, passing the limit was not always enough;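 also: yeast W303a lacking pdr1 and pdr3 grown in galactose medium; growth measured after three days at 30 °C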
Sa ugtP lethal: compounds lethal to S. aureus RN4220 ugtP deletion mutant; OD600 growth, 16 h; growth inhibition, % (test concentration not listed); actives 0.54% (n = 330,000); in the data active = growth inhibition above about 68%
TcdB GH inh: blocks C. difficile toxin B glycohydrolase activity. P18177. inhibition, % at 9.99 µM. AID 652162. actives 0.24% (n = 350,000). TcdB glycohydrolase enzymatic assay, plate reader; in the data active = inhibition above about 10%
PrP UTR cherry: prion 5' UTR mRNA inhibition, cherry-pick retest. cell-based prion protein 5' UTR reporter, plate reader. shares compounds with PrP 5UTR inh. AID 504592. actives 48% (n = 1,100). inhibition, % at 2.5 µM; in the data active = inhibition above about 54%
Numbers stand for hits.

Results for CCn1c(C)nc2cc(-c3nc4n(n3)Cc3ccccc3-4)ccc21 ?
PrP 5UTR inh: 94.2; RN4220 kill: inactive; PfHsp40 rescue: inactive; Sa ugtP lethal: inactive; PrP UTR cherry: 95.6

Results for Cc1ccc(S(=O)(=O)N2CCN(C(=O)N(C)C)CC2)cc1 ?
PrP 5UTR inh: 61.6; RN4220 kill: inactive; PfHsp40 rescue: inactive; Sa ugtP lethal: inactive; TcdB GH inh: inactive; PrP UTR cherry: inactive

Results for C[C@@H]1CN([C@H](C)CO)S(=O)(=O)c2ccc(-c3ccncc3)cc2O[C@H]1CN(C)C(=O)CC1CC1 ?
TcdB GH inh: inactive

How did CCSC(=O)N=Nc1ccc(O)cc1 do in these assays?
PrP 5UTR inh: 55.8; PfHsp40 rescue: inactive; TcdB GH inh: inactive; PrP UTR cherry: inactive

What do the screens show for `O=C1CCC(O)CCN1CCSc1ccc(Br)cc1` (stereo not drawn)?
RN4220 kill: inactive; Sa ugtP lethal: inactive

Results for C[C@@H]1CN([C@H](C)CO)C(=O)c2cccc(NC(=O)Nc3cccc4ccccc34)c2O[C@@H]1CN(C)C ?
TcdB GH inh: inactive

What do the screens show for `Cc1ccc(C(=O)c2cc([N+](=O)[O-])ccc2N2CCOCC2)cc1C`?
PrP 5UTR inh: inactive; RN4220 kill: inactive; PfHsp40 rescue: inactive; Sa ugtP lethal: inactive

What do the screens show for `COc1ccc(S(=O)(=O)Cc2ccc(C(=O)N3CCOCC3)o2)cc1`?
PrP 5UTR inh: 70.9; RN4220 kill: inactive; PfHsp40 rescue: inactive; Sa ugtP lethal: inactive; TcdB GH inh: inactive; PrP UTR cherry: inactive

Results for Cc1ccc(-n2c([S-])c(C(=O)Nc3ccc(OC(F)F)cc3)[n+]3ccc(C(=O)NCCO)cc23)cc1C ?
PrP 5UTR inh: 78.2; RN4220 kill: inactive; PfHsp40 rescue: inactive; Sa ugtP lethal: inactive; TcdB GH inh: inactive; PrP UTR cherry: inactive

How did Clc1ccccc1/C=C/c1nc(-c2ccccn2)no1 do in these assays?
PrP 5UTR inh: 55.4; PfHsp40 rescue: inactive; TcdB GH inh: inactive; PrP UTR cherry: 60.5

How did C[C@H](CO)N1C[C@H](C)[C@@H](CN(C)C(=O)Nc2ccc3c(c2)OCO3)Oc2c(NC(=O)c3ccc(-c4nccs4)cc3)cccc2C1=O do in these assays?
TcdB GH inh: inactive

How did COc1ccccc1OCCC(=O)OCC(=O)NCc1ccc(F)cc1 do in these assays?
PrP 5UTR inh: 87.6; RN4220 kill: inactive; PfHsp40 rescue: inactive; Sa ugtP lethal: inactive; TcdB GH inh: inactive; PrP UTR cherry: inactive

How did Cc1ccc2nc3c(c(C(=O)O)c2c1)CCC3 do in these assays?
PrP 5UTR inh: inactive; RN4220 kill: inactive; PfHsp40 rescue: inactive; Sa ugtP lethal: inactive; TcdB GH inh: inactive

Results for CC(=O)N1c2ccccc2Sc2ccc3ccccc3c21 ?
TcdB GH inh: inactive

What do the screens show for `CC(C)C(=O)Nc1ccc2c(c1)C(=O)N(C)[C@H]1CC[C@@H](CC(=O)NCC3CC3)O[C@H]1CO2`?
TcdB GH inh: inactive

Results for COc1cc(C=NNC(=O)c2cnccn2)cc(OC)c1OC ?
RN4220 kill: inactive; Sa ugtP lethal: inactive

How did O=C(NCCc1ccccc1)c1ccc2c(c1)OCO2 do in these assays?
PrP 5UTR inh: 58.1; RN4220 kill: inactive; PfHsp40 rescue: inactive; Sa ugtP lethal: inactive; TcdB GH inh: inactive; PrP UTR cherry: inconclusive

Results for O=C(CSc1cn(CCNC(=O)c2ccc3ccccc3c2)c2ccccc12)NCc1ccco1 ?
PrP 5UTR inh: 58.1; RN4220 kill: inactive; PfHsp40 rescue: inactive; Sa ugtP lethal: inactive; TcdB GH inh: inactive; PrP UTR cherry: inactive

Results for CC(=O)Nc1ccc(NC(=O)COC(=O)c2ccc([N+](=O)[O-])o2)cc1 ?
PrP 5UTR inh: inactive; PfHsp40 rescue: inactive; TcdB GH inh: inactive

What do the screens show for `Cc1nn(-c2ccccc2Cl)c(Cl)c1/C=N/Nc1nc2ccccc2s1`?
PrP 5UTR inh: 86.8; PfHsp40 rescue: inconclusive; PrP UTR cherry: 81.4

Results for O=c1[nH]c2cc([N+](=O)[O-])ccc2c2ccc([N+](=O)[O-])cc12 ?
PrP 5UTR inh: 88; PfHsp40 rescue: inactive; TcdB GH inh: inactive; PrP UTR cherry: inactive

What do the screens show for `COc1cccc(-c2ccc([C@@H]3[C@H](CO)N4C(=O)CN(C(=O)C5CCC5)C[C@@H]34)cc2)c1`?
TcdB GH inh: inactive
